# Measured values reported in the supplement of paper PMC8728848.
# The entries come from a sample that favours the strongest signals as a whole.
# B1: a L Fucosidase (Streptosporangium roseum), D2B1P1_STRRD (protein)
# chain: MRRKLLLVPAVGLLVIGSIFATQPVASADTPPVYEPTVESLNSHPVPQWFNDDKFGIFIHWGAYSVPAWGPRGSYAEWYGNYMNAGGSATNAHHKATYGQDFNYDAFLQQWKAEKFDPADWVKLFKDAGAKYFVLTSKHHEGMALWDSKSSGRDSVDLGPGRDLAKELFDAARKDEAKLKAGFYYSLYEWYNPAYTGRPATNPYTGAEIPYTGAPGGGDYVKDYMLPQMRELIDGYDPDIIWCDGQWEKPASYWNTAGVIADYYNKALNSGKEVAVANRCKIQSGNLDSPELDFQTPEYTVKPDIDPVKWESSRGIAHSYGYNQNEPEEDHLTSDQLVDSLVDIVSKNGNLLLDIGPKADGTIPEIQRQRLLDIGAWLKANGEAIYGTTYWNRAEEKGGPDDVRYTAKDATLYATALKWPGEQLTLGADLPVDHSTRITMLGSGARLSWSRDEQGRVVVNTPQEAGKHAYVFKIETPGVRSLLRTSSSLAKEIAPGRTISGELTVTNPGKRHTPATKLSLTVPQGWTATLGAPRVRPLGPGESVKVPISVSAPEGVAPAPYTLGLYQRTGRMGTTTALPLTVNRPNLSLGKPATQKSTGYDAPASRAVDGNTGGDWSAGSTTHTAEPEKQAWWQVDLGASARLDSVDVWNRLDCCADRLKDFWVMASDQPFTTDDLDQARTAPGVTAVHVGEQAGSPSKVKLPEGTRGRYVRIQLASPSNPLSLAEVQVRGSMARPNLSLGKPATQKSTGYDAPASRAVDGNTGGDWSAGSTTHTAEPEKQAWWQVDLGASARLDSVDVWNRLDCCADRLKDFWVMASDQPFTTDDLDQARTAPGVTAVHVGEQAGSPSKVKLPEGTRGRYVRIQLASPSNPLSLAEVQVRLEHHHHHHS
# Key:
# Assay in all cases: glycan array binding signal (z-score within array); higher = stronger binding
# Details in all cases: glycan notation: IUPAC condensed, linker removed
# Fuc(a1-2)Gal = target: Fuc(a1-2)Gal
# In short: (§1)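 Glycan array binding is given as a within-array Z-score, which can be read as non-binding when negative. The arrays, 3228 of them, came from the Consortium for Functional Glycomics database and were retained only where the protein sequence was available. Z-scores were averaged across arrays of the same protein sequence at different concentrations or buffers and across linkers.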
# [1] = target: Fuc(a1-2)Gal(b1-3)GlcNAc(b1-2)Man(a1-3)[Fuc(a1-2)Gal(b1-3)GlcNAc(b1-2)Man(a1-6)]Man(b1-4)GlcNAc(b1-4)GlcNAc
# In short: as §1
# [2] = target: Fuc(a1-2)Gal(b1-3)GlcNAc(b1-3)[Neu5Ac(a2-6)Gal(b1-4)GlcNAc(b1-6)]Gal(b1-4)Glc
# In short: as §1
# [3] = target: Fuc(a1-2)Gal(b1-4)Fuc(a1-3)]GlcNAc(b1-2)Man(a1-3)[Fuc(a1-2)Gal(b1-4)[Fuc(a1-3)]GlcNAc(b1-2)Man(a1-6)]Man(b1-4)GlcNAc(b1-4)GlcNAc
# In short: as §1
# [4] = target: Fuc(a1-2)Gal(b1-4)GlcNAc(b1-3)Gal(b1-4)GlcNAc(b1-2)Man(a1-3)[Fuc(a1-2)Gal(b1-4)GlcNAc(b1-3)Gal(b1-4)GlcNAc(b1-2)Man(a1-6)]Man(b1-4)GlcNAc(b1-4)GlcNAc
# In short: as §1
# [5] = target: Fuc(a1-2)Gal(b1-4)GlcNAc(b1-3)Gal(b1-4)GlcNAc(b1-3)Gal(b1-4)GlcNAc
# In short: as §1
# [6] = target: Fuc(a1-2)Gal(b1-4)GlcNAc(b1-6)GalNAc
# In short: as §1
# [7] = target: Fuc(a1-2)Gal(b1-4)[Fuc(a1-3)]GlcNAc
# In short: as §1
# [8] = target: Fuc(a1-2)Gal(b1-4)[Fuc(a1-3)]GlcNAc(b1-2)Man(a1-3)[Fuc(a1-2)Gal(b1-4)[Fuc(a1-3)]GlcNAc(b1-2)Man(a1-6)]Man(b1-4)GlcNAc(b1-4)[Fuc(a1-6)]GlcNAc
# In short: as §1
# [9] = target: Fuc(a1-2)Gal(b1-4)[Fuc(a1-3)]GlcNAc(b1-2)[Fuc(a1-2)Gal(b1-4)[Fuc(a1-3)]GlcNAc(b1-4)]Man(a1-3)[Fuc(a1-2)Gal(b1-4)[Fuc(a1-3)]GlcNAc(b1-2)Man(a1-6)]Man(b1-4)GlcNAc(b1-4)GlcNAc
# In short: as §1
# [10] = target: Fuc(a1-2)Gal(b1-4)[Fuc(a1-3)]GlcNAc(b1-3)Gal(b1-4)[Fuc(a1-3)]GlcNAc
# In short: as §1
# [11] = target: Fuc(a1-2)Gal(b1-4)[Fuc(a1-3)]GlcNAc(b1-3)Gal(b1-4)[Fuc(a1-3)]GlcNAc(b1-3)Gal(b1-4)[Fuc(a1-3)]GlcNAc
# In short: as §1
# Fuc(a1-2)[Gal(a1-3)]Gal = target: Fuc(a1-2)[Gal(a1-3)]Gal
# In short: as §1
# [12] = target: Fuc(a1-2)[Gal(a1-3)]Gal(b1-3)GalNAc
# In short: as §1
# [13] = target: Fuc(a1-2)[Gal(a1-3)]Gal(b1-3)GlcNAc(b1-3)GalNAc
# In short: as §1
# [14] = target: Fuc(a1-2)[Gal(a1-4)]Gal(b1-4)GlcNAc
# In short: as §1
# [15] = target: Fuc(a1-2)[GalNAc(a1-3)]Gal(b1-3)GalNAc(a1-3)[Fuc(a1-2)]Gal(b1-4)GlcNAc
# In short: as §1
# [16] = target: Fuc(a1-2)[GalNAc(a1-3)]Gal(b1-4)GlcNAc(b1-2)Man
# In short: as §1
# [17] = target: Fuc(a1-2)[GalNAc(a1-3)]Gal(b1-4)GlcNAc(b1-2)Man(a1-3)[Fuc(a1-2)[GalNAc(a1-3)]Gal(b1-4)GlcNAc(b1-2)Man(a1-6)]Man(b1-4)GlcNAc(b1-4)[Fuc(a1-6)]GlcNAc
# In short: as §1
# [18] = target: Fuc(a1-2)[GalNAc(a1-3)]Gal(b1-4)GlcNAc(b1-3)Gal(b1-4)GlcNAc(b1-3)Gal(b1-4)GlcNAc
# In short: as §1
# [19] = target: Fuc(a1-2)[GalNAc(b1-3)]Gal
# In short: as §1
# [20] = target: Fuc(a1-3)[Gal3S(b1-4)]GlcNAc
# In short: as §1
# [21] = target: Gal(a1-3)Gal(b1-4)GlcNAc(b1-6)GalNAc
# In short: as §1
# Gal(b1-3)GlcNAc6S = target: Gal(b1-3)GlcNAc6S
# In short: as §1
# [22] = target: Gal(b1-4)GlcNAc(b1-2)Man(a1-3)[Gal(b1-4)GlcNAc(b1-2)Man(a1-6)][Gal(b1-4)GlcNAc(b1-4)]Man(b1-4)GlcNAc(b1-4)[Fuc(a1-6)]GlcNAc
# In short: as §1
# [23] = target: Gal(b1-4)GlcNAc(b1-2)[Gal(b1-4)GlcNAc(b1-6)]Man(a1-6)[Gal(b1-4)GlcNAc(b1-2)Man(a1-3)]Man(b1-4)GlcNAc(b1-4)[Fuc(a1-6)]GlcNAc
# In short: as §1
# [24] = target: Gal(b1-4)GlcNAc(b1-3)Gal(b1-4)GlcNAc(b1-3)Gal(b1-4)GlcNAc(b1-3)Gal(b1-4)GlcNAc(b1-3)Gal(b1-4)GlcNAc(b1-2)Man(a1-3)[Gal(b1-4)GlcNAc(b1-3)Gal(b1-4)GlcNAc(b1-3)Gal(b1-4)GlcNAc(b1-3)Gal(b1-4)GlcNAc(b1-3)Gal(b1-4)GlcNAc(b1-2)Man(a1-6)]Man(b1-4)GlcNAc(b1-4)GlcNAc
# In short: as §1
binder,measurement,setting,value
B1,glycan array binding signal (z-score),Fuc(a1-2)Gal,4.93
same,glycan array binding signal (z-score),[1],0.052
same,glycan array binding signal (z-score),[2],-0.56
same,glycan array binding signal (z-score),[3],0.398
same,glycan array binding signal (z-score),[4],9.35
same,glycan array binding signal (z-score),[5],4.15
same,glycan array binding signal (z-score),[6],4.78
same,glycan array binding signal (z-score),[7],3.89
same,glycan array binding signal (z-score),[8],3.58
same,glycan array binding signal (z-score),[9],0.785
same,glycan array binding signal (z-score),[10],9.04
same,glycan array binding signal (z-score),[11],5.04
same,glycan array binding signal (z-score),Fuc(a1-2)[Gal(a1-3)]Gal,3.18
same,glycan array binding signal (z-score),[12],-0.442
same,glycan array binding signal (z-score),[13],0.499
same,glycan array binding signal (z-score),[14],4.37
same,glycan array binding signal (z-score),[15],-0.325
same,glycan array binding signal (z-score),[16],1.44
same,glycan array binding signal (z-score),[17],0.363
same,glycan array binding signal (z-score),[18],4.02
same,glycan array binding signal (z-score),[19],-0.567
same,glycan array binding signal (z-score),[20],0.551
same,glycan array binding signal (z-score),[21],0.325
same,glycan array binding signal (z-score),Gal(b1-3)GlcNAc6S,-0.504
same,glycan array binding signal (z-score),[22],1.72
same,glycan array binding signal (z-score),[23],-0.467
same,glycan array binding signal (z-score),[24],-0.491
